# Measured values as given in ChEMBL document CHEMBL1157539, “Thousands of chemical starting points for antimalarial lead identification” (Nature, 2010).
# What was measured:
# Format in all cases: functional
# Plasmodium falciparum [1] = assay: GSK_TCMDC: Inhibition of Plasmodium falciparum 3D7 in whole red blood cells, using parasite LDH activity as an index of growth. Test compounds present at 2uM
# Plasmodium falciparum [2] = assay: GSK_TCMDC: Inhibition of Plasmodium falciparum Dd2 in whole red blood cells, using parasite LDH activity as an index of growth. Test compounds present at 2uM
# HepG2 = assay: GSK_TCMDC: Percent inhibition of human HepG2 cell line. Test compounds present at 10uM.
SMILES,Inhibition (Plasmodium falciparum [1]),Inhibition (Plasmodium falciparum [2]),Inhibition (HepG2)
COc1ccc(-c2ccc(NC(=O)c3cccc(C#N)c3)cc2)cc1CN1CCN(C)CC1.O=C(O)C(F)(F)F,100%,59%,26%
COc1ccc(CCN(C)CCOc2ccc(NC(=O)c3cccc4c(=O)c5cc(SC)ccc5[nH]c34)cc2)cc1OC,97%,82%,52%
CCOC(=O)c1ccc(N=C2SC(=Cc3cc(Br)ccc3O)C(=O)N2C)cc1,99%,96%,0%
O=C(O)C(F)(F)F.O=S(=O)(NCCN1CCCC1)c1ccc(-c2ccc(CNCc3ccsc3)cc2)cc1F,96%,40%,27%
Cc1cccc2nc(-c3ccc(-c4cccc(CNCCCN5CCCC5=O)c4)s3)[nH]c12.O=C(O)C(F)(F)F,100%,26%,14%
COc1cccc(C(O)CNc2ccnc(Nc3cccc(-c4csc(C)n4)c3)n2)c1 (stereo not drawn),99%,73%,38%
CN(C)c1ccnc2ccc(NC(=O)Nc3ccnc4ccccc34)cc12,100%,99%,15%
CC(C)(c1ccccc1)c1ccc(O)c(CN2CCOCC2)c1,99%,88%,0%
CS(=O)(=O)NCCCNCc1ccc(-c2ccc(-c3nc4cc(F)ccc4[nH]3)cc2)cc1.O=C(O)C(F)(F)F,100%,97%,17%
CN(Cc1cccc(O)c1)C1CCN(c2cc(NC(=O)c3ccc(F)cc3)ccn2)CC1.O=C(O)C(F)(F)F,94%,9%,24%
COc1ccc(C2C(C(=O)Nc3cc(Cl)c(OC)cc3OC)c3ccccc3C(=O)N2C)cc1 (stereo not drawn),100%,98%,14%
Cl.N#Cc1ccc2c(c1)CCN(CCC1CCC(NC(=O)c3cc4cccc(Cl)c4[nH]3)CC1)CC2 (stereo not drawn),99%,78%,34%
O=C(Nc1ccccc1)Nc1cccc(-c2cc(CNCCc3ccccc3)sc2-c2ccncc2)c1,100%,84%,14%
COc1cc(N)cc2sc(N)nc12,99%,99%,0%
CCCc1cc(Cc2cnc(N)nc2N)cc(CCC)c1O.Cl,96%,5%,64%
FC(F)(F)c1ccc(CNC2CCN(CC3CCCCC3)CC2)cc1.O=C(O)C(F)(F)F,87%,5%,4%
FC(F)(F)c1ccc2[nH]c(-c3ccc(-c4cccc(CNCC5CCCO5)c4)cc3)nc2c1.O=C(O)C(F)(F)F (stereo not drawn),100%,100%,36%
O=C(NC1CC1)c1ccc(N2CCC(Oc3ccc(F)cc3)CC2)nc1,89%,79%,0%
O=C(Cc1c[nH]cn1)Nc1ccc(-c2cccc(-c3nc4cc(C(F)(F)F)ccc4[nH]3)c2)cc1,100%,95%,20%
COc1cc(Cc2cnc(N)nc2N)cc(OCCCc2cc(OCc3ccccc3)no2)c1OC,86%,4%,30%
CNC(=O)Cc1ccc(C(=O)Nc2cccc(-c3cccc(-c4nc5cc(C(F)(F)F)ccc5[nH]4)c3)c2)cc1,95%,37%,40%

SMILES,Inhibition (Plasmodium falciparum [1]),Inhibition (Plasmodium falciparum [2]),Inhibition (HepG2)
c1cc(CNC2Cc3ccc(-c4cccs4)cc3C2)cc(-n2ccnc2)c1 (stereo not drawn),100%,63%,0%
Nc1cc2c(C3CCN(CC4CCN(C(=O)/C=C/c5ccc(Cl)c(Cl)c5)CC4)CC3)c[nH]c2cn1,100%,94%,0%
COC(=O)c1cccc(CNCc2ccc(-c3ccc(-c4nc5cc(C(F)(F)F)ccc5[nH]4)cc3)cc2)c1.O=C(O)C(F)(F)F,100%,98%,22%
COc1cccc(-c2cnc(N)c(-c3nc4ccc(F)cc4[nH]3)c2)c1.Cl,97%,43%,47%
CC(CN(C)C)C(=O)Nc1cccc(-c2ccc(-c3nc4cc(F)ccc4[nH]3)s2)c1 (stereo not drawn),100%,99%,3%
CC1CN(c2ccc(NC(=O)c3cccs3)cc2)CCN1Cc1cccc(F)c1.O=C(O)C(F)(F)F (stereo not drawn),96%,96%,5%
Cc1cc(N2Cc3ccccc3C2)nc(Nc2ccc(S(=O)(=O)N3CCOCC3)cc2)n1.Cl,100%,85%,13%
COc1ccc(C2CC(c3cccs3)=NN2C(=O)c2ccccc2)cc1OC (stereo not drawn),99%,83%,5%
Cc1cccc(Oc2cccc3[nH]nc(N)c23)c1,85%,0%,6%
C=CCOc1ccc(CNC2CCN(Cc3ccccc3)CC2)cc1Br.O=C(O)C(=O)O,92%,8%,9%
CS(=O)(=O)CCNCc1ccc(-c2ccc3ncnc(Nc4ccc(OCc5ccccc5)c(Cl)c4)c3c2)o1.Cl [GW574783B],100%,76%,4%
CC(=O)Nc1ccc(CN2CCCN(c3cc(NC(=O)c4cccc(C)c4)ccn3)CC2)cc1.O=C(O)C(F)(F)F,92%,10%,0%
COc1cc2ncnc(Nc3ccc(OCc4ccccc4Br)c(OC)c3)c2cc1OC.Cl,100%,62%,11%
COc1ccc(CN(C)Cc2ccc(NC(=O)c3cccc4c(=O)c5cccc(C)c5[nH]c34)cc2)cc1OC,92%,22%,7%
CCOC(=O)c1ccc(NC(=O)Nc2ccc(-c3ccc(-c4nc5cc(C(F)(F)F)ccc5[nH]4)cc3)cc2)cc1,100%,52%,20%
COc1ccc(CNC(=O)c2cnc3c(O)cccc3c2Nc2cccc(NC(=O)c3ccc(Cl)c(Cl)c3)c2)cc1.O=C(O)C(F)(F)F,96%,89%,54%
Br.CC1(C)NC(N)=NC(=N)N1OCCCc1ccc(Cl)cc1Cl,95%,95%,54%
COc1ccc(C(=O)Nc2ccc(Nc3nc(C)cc(N(C)C)n3)cc2)c(OC)c1,100%,72%,34%
CC(C)N(Cc1ccc(-c2ccc(C(F)(F)F)cc2)cc1)C(=O)Cn1c(CCc2cccc(F)c2F)cc(=O)c2ccc(CCCN3CCCCC3)cc21.O=C(O)C(O)C(O)C(=O)O,100%,82%,99%
CC(C)(C)CCOC(=O)N1CCc2c(cc(O)c(O)c2Cl)C(c2ccc(O)cc2)C1 (stereo not drawn),97%,95%,2%
COCCN1CCC(NCC(C)(C)c2nc(-c3ccc(Cl)c(O)c3)c(-c3ccncc3)[nH]2)CC1.Cl,100%,47%,0%

SMILES,Inhibition (Plasmodium falciparum [1]),Inhibition (Plasmodium falciparum [2]),Inhibition (HepG2)
CC(C)C1=NC(=O)c2cc([N+](=O)[O-])ccc2CN1,98%,0%,6%
Cc1[nH]c(C)c([N+](=O)[O-])c(=O)c1-c1ccc(Oc2ccc(OC(F)(F)F)cc2)cc1,97%,97%,0%
CCOc1ccccc1C(=O)Nc1cccc(-c2nc3ncccn3c2C)c1,92%,88%,0%
Cc1ccc(Nc2nccc(Nc3ccc4c(C)n[nH]c4c3)n2)cc1F.Cl,95%,1%,6%
CON=Cc1sc(CNCCCN=c2cc(O)c3ccccc3[nH]2)c(C)c1Br.Cl,96%,63%,0%
OC1(c2ccc(Br)cc2)CCN(C2CCN(Cc3ccccc3)CC2)CC1,100%,18%,8%
COc1ccc(C(=O)Nc2ccc3oc(-c4ccc(C(F)(F)F)cc4)cc3c2)cc1CCCN(C)C,98%,27%,98%
Fc1cc(Cl)ccc1Nc1ccnc2cc(-c3ccc(CN4CCCCC4)o3)ccc12,100%,99%,16%
COc1cc(-c2nc(-c3ccccc3)c(-c3ccccc3)[nH]2)cc(OC)c1O,100%,90%,5%
O=C(O)C(F)(F)F.O=[N+]([O-])c1cccc(CNCC2CCN(Cc3ccc(C(F)(F)F)cc3)CC2)c1,100%,23%,7%
N#Cc1cccc(NC(=O)Nc2cccc(-c3cccc(-c4nc5cc(F)ccc5[nH]4)c3)c2)c1,100%,66%,60%
O=C(/C=C/c1ccc(CNCCN2CCOCC2)cc1)NCCc1ccccc1,94%,3%,9%
O=C(Nc1ccc(-c2cccc(-c3nc4cc(C(F)(F)F)ccc4[nH]3)c2)cc1)Nc1ccc(Cl)c(Cl)c1,98%,23%,42%
CC(C)(C)c1ccc(CN2CCC(CNC(=O)c3cc(-c4ccccc4)nc4ccccc34)CC2)cc1,89%,36%,33%
Cl.N#Cc1cccc(-c2ccc(C(=O)Nc3ccc4c(c3)CCN(C3CCC3)CC4)cn2)c1,96%,5%,26%
CCc1sc(N2CCN(C)CC2)nc1C(=O)Nc1ccc(F)cc1C(F)(F)F.O=C(O)C(F)(F)F,100%,98%,0%
CCCNCc1ccc(-c2ccc(CN(C(=O)c3nn(-c4ccccc4)nc3C)C(C)CN(C)C)cc2)nc1.O=C(O)C(F)(F)F (stereo not drawn),95%,95%,27%
COc1ccc(-c2c(-c3ccc(OCc4ccccc4)cc3O)n[nH]c2C(F)(F)F)cc1,93%,57%,49%
COc1cc2nc(NCC3CCN(c4nc(N)c5cc(OC)c(OC)cc5n4)CC3)nc(N)c2cc1OC,92%,73%,12%
